The source made the active and inactive calls. The calls were made as follows: active = hit-call score of the fitted dose curve at least 0.9, where 1 is the maximum; inactive = score below 0.9.

What is called AC50 is the concentration giving half of the maximal activity seen.

Read-out in the first experiment: solute carrier (SLC22A1), SLC22A1 (gene 6580)
As to the kind of experiment: LTEA_HepaRG_SLC22A1: Life Technologies and Expression Analysis (LTEA) Assay for solute carrier (SLC22A1) using HepaRG (AID 2283524).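 As to AC50: differentiated human HepaRG liver cells in serum-free induction medium; TaqMan qRT-PCR normalized to ACTB GAPDH and POLR2A housekeeping genes.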 The conditions noted are these: mRNA level, 48 h; actives raise or lower the signal. In outline:
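Transcript level of SLC22A1 quantified by qRT-PCR (normalized to three housekeeping genes) after 48 h chemical exposure of HepaRG cells, eight concentrations up to 100 µM, half-log steps, 0.5% DMSO vehicle. Gain or loss relative to DMSO fitted bidirectionally.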
With `COCCOCCO`, the compound was called inactive.

In the case of `Nc1cc2c3c(c1)C(c1ccccc1)=N[C@@H](NC(=O)c1cccnc1)C(=O)N3CC2`, the call was inactive.

In the case of `CCNc1nc(Cl)nc(NC(C)(C)C)n1`, the result was inactive.

As for `CC(Cl)(Cl)C(=O)O`, the compound was classed as inactive.

In the case of `Cc1cccc(N)c1`, the compound was called inactive.

Consider `CC(Cc1ccc(OCC(=O)O)cc1)NCC(O)c1csc(C(F)(F)F)n1` (stereo not given), for which the compound was called inactive.

For the compound `CSC(C)(C)C=NO`, the call was inactive.

With `Cc1ccc(N)cc1N`, the compound was classed as inactive.

Turning to `CCOS(=O)(=O)OCC`, the result was inactive.

Consider `CCCCN(CCCC)SN(C)C(=O)Oc1cccc2c1OC(C)(C)C2`, for which the compound was classed as inactive.

As to `CCOC(=O)c1ccccc1C(=O)OCC`, the outcome was inactive.

Regarding `CCCCc1ccccc1`, the call was inactive.

As to `c1nc[nH]n1`, the compound was classed as inactive.

Regarding `O=P(Oc1ccccc1)(Oc1ccccc1)Oc1ccccc1`, the AC50 was 50 µM (active).

`ClC(Cl)c1ccccc1`: the outcome was inactive.

Consider `Cc1ccc([N+](=O)[O-])cc1C`, for which the compound was called inactive.

Take `O=[N+]([O-])c1ccccc1`: the outcome was inactive.

For `CN(C)C(=O)Cl`, the compound was classed as inactive.

On to `O=P1(N(CCCl)CCCl)NCCCO1` (stereo not given), for which the result was inactive.

Regarding `[N-]=[N+]=[N-]`, the compound was classed as inactive.

`Nc1ccc(Cl)cc1`: the compound was classed as inactive.

Turning to `CCC(C)(C)c1ccc(O)cc1`, the call was inactive.

As for `c1cc2c3c(cccc3c1)CC2`, the call was inactive.

Consider `O=C(O)C1C(C(=O)O)C2(Cl)C(Cl)=C(Cl)C1(Cl)C2(Cl)Cl` (stereo not given), for which the compound was classed as inactive.

Regarding `CCOP(=S)(OCC)SCSCC`, the compound was called inactive.

`c1ccc2c(c1)Nc1ccccc1S2`: the outcome was inactive.

For the compound `O=[N+]([O-])c1ccc(Cl)c(Cl)c1`, the call was inactive.

Consider `CCCCCCCc1ccc(O)cc1`, for which the call was inactive.

Take `CCCCN(CCCC)N=O`: the compound was called inactive.

In the case of `CCCN(CCC)c1c([N+](=O)[O-])cc(C(C)C)cc1[N+](=O)[O-]`, the concentration at half-maximal activity (AC50) was 77.4 µM (active).

Read-out in a further experiment: Pyruvate Dehydrogenase Kinase 4 (PDK4), PDK4 (gene 5166)
As to the kind of experiment: LTEA_HepaRG_PDK4: Life Technologies and Expression Analysis (LTEA) Assay for Pyruvate Dehydrogenase Kinase 4 (PDK4) using HepaRG (AID 2283525). The conditions noted are these: mRNA level, 48 h; actives raise or lower the signal. In outline:
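Readout is qRT-PCR of PDK4 transcript, normalized to three housekeeping genes, with bidirectional fitting against 0.5% DMSO vehicle. Differentiated HepaRG cells were treated 48 h in serum-free induction medium, duplicate wells, eight-point half-log series topping at 100 uM.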
Take `COCCOCCO`: the compound was classed as inactive.

With `Nc1cc2c3c(c1)C(c1ccccc1)=N[C@@H](NC(=O)c1cccnc1)C(=O)N3CC2`, the result was inactive.

For `CCNc1nc(Cl)nc(NC(C)(C)C)n1`, the compound was classed as inactive.

For the compound `CC(Cl)(Cl)C(=O)O`, the call was inactive.

In the case of `Cc1cccc(N)c1`, the outcome was inactive.

Consider `CC(Cc1ccc(OCC(=O)O)cc1)NCC(O)c1csc(C(F)(F)F)n1` (stereo not given), for which the result was inactive.

For the compound `CSC(C)(C)C=NO`, the compound was classed as inactive.

Take `Cc1ccc(N)cc1N`: the AC50 was 36.3 µM (active).

`CCOS(=O)(=O)OCC`: the compound was classed as inactive.

In the case of `CCCCN(CCCC)SN(C)C(=O)Oc1cccc2c1OC(C)(C)C2`, the call was inactive.

Regarding `CCOC(=O)c1ccccc1C(=O)OCC`, the outcome was inactive.

For the compound `CCCCc1ccccc1`, the compound was called inactive.

As to `c1nc[nH]n1`, the call was inactive.

For the compound `O=P(Oc1ccccc1)(Oc1ccccc1)Oc1ccccc1`, the AC50 was 28.4 µM (active).

Take `ClC(Cl)c1ccccc1`: the outcome was inactive.

Turning to `Cc1ccc([N+](=O)[O-])cc1C`, the compound was classed as inactive.

Consider `O=[N+]([O-])c1ccccc1`, for which the compound was called inactive.

`CN(C)C(=O)Cl`: the call was inactive.

As for `O=P1(N(CCCl)CCCl)NCCCO1` (stereo not given), the outcome was inactive.

As for `[N-]=[N+]=[N-]`, the concentration at half-maximal activity (AC50) was 71.7 µM (active).

With `Nc1ccc(Cl)cc1`, the compound was classed as inactive.

Regarding `CCC(C)(C)c1ccc(O)cc1`, the compound was classed as inactive.

Turning to `c1cc2c3c(cccc3c1)CC2`, the compound was classed as inactive.

Take `O=C(O)C1C(C(=O)O)C2(Cl)C(Cl)=C(Cl)C1(Cl)C2(Cl)Cl` (stereo not given): the compound was classed as inactive.

With `CCOP(=S)(OCC)SCSCC`, the compound was called inactive.

On to `c1ccc2c(c1)Nc1ccccc1S2`, for which the compound was classed as inactive.

`O=[N+]([O-])c1ccc(Cl)c(Cl)c1`: the outcome was inactive.

Take `CCCCCCCc1ccc(O)cc1`: the compound was classed as inactive.

Regarding `CCCCN(CCCC)N=O`, the outcome was inactive.

As to `CCCN(CCC)c1c([N+](=O)[O-])cc(C(C)C)cc1[N+](=O)[O-]`, the AC50 is 20.9 µM (active).

Read-out in a further experiment: NAD(P)H dehydrogenase [quinone] 1 (NQO1), NQO1 (gene 1728)
Put plainly: LTEA_HepaRG_NQO1: Life Technologies and Expression Analysis (LTEA) Assay for NAD(P)H dehydrogenase [quinone] 1 (NQO1) using HepaRG (AID 2283526). The conditions noted are these: mRNA level, 48 h; actives raise or lower the signal. In outline: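 qRT-PCR read-out (Fluidigm TaqMan), normalized to three housekeeping genes, after 48 h chemical exposure of HepaRG cells. Concentrations: eight points, top 100 uM, half-log steps, 0.5% DMSO vehicle. Gain or loss of signal fitted relative to DMSO.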
`COCCOCCO`: the call was inactive.

Regarding `Nc1cc2c3c(c1)C(c1ccccc1)=N[C@@H](NC(=O)c1cccnc1)C(=O)N3CC2`, the result was inactive.

`CCNc1nc(Cl)nc(NC(C)(C)C)n1`: the call was inactive.

On to `CC(Cl)(Cl)C(=O)O`, for which the outcome was inactive.

Consider `Cc1cccc(N)c1`, for which the outcome was inactive.

`CC(Cc1ccc(OCC(=O)O)cc1)NCC(O)c1csc(C(F)(F)F)n1` (stereo not given): the compound was called inactive.

Turning to `CSC(C)(C)C=NO`, the compound was classed as inactive.

Turning to `Cc1ccc(N)cc1N`, the compound was called inactive.

As for `CCOS(=O)(=O)OCC`, the result was inactive.

As for `CCCCN(CCCC)SN(C)C(=O)Oc1cccc2c1OC(C)(C)C2`, the compound was classed as inactive.

Turning to `CCOC(=O)c1ccccc1C(=O)OCC`, the compound was called inactive.

Regarding `CCCCc1ccccc1`, the compound was classed as inactive.

Take `c1nc[nH]n1`: the half-maximal activity concentration (AC50) was 0.106 µM (active).

Turning to `O=P(Oc1ccccc1)(Oc1ccccc1)Oc1ccccc1`, the outcome was inactive.

For the compound `ClC(Cl)c1ccccc1`, the compound was classed as inactive.

For the compound `Cc1ccc([N+](=O)[O-])cc1C`, the outcome was inactive.

For the compound `O=[N+]([O-])c1ccccc1`, the compound was called inactive.

With `CN(C)C(=O)Cl`, the compound was called inactive.

Take `O=P1(N(CCCl)CCCl)NCCCO1` (stereo not given): the compound was called inactive.

Turning to `[N-]=[N+]=[N-]`, the outcome was inactive.

Turning to `Nc1ccc(Cl)cc1`, the outcome was inactive.

In the case of `CCC(C)(C)c1ccc(O)cc1`, the compound was called inactive.

With `c1cc2c3c(cccc3c1)CC2`, the result was inactive.

For `O=C(O)C1C(C(=O)O)C2(Cl)C(Cl)=C(Cl)C1(Cl)C2(Cl)Cl` (stereo not given), the compound was classed as inactive.

Take `CCOP(=S)(OCC)SCSCC`: the outcome was inactive.

`c1ccc2c(c1)Nc1ccccc1S2`: the outcome was inactive.

Consider `O=[N+]([O-])c1ccc(Cl)c(Cl)c1`, for which the compound was called inactive.

Regarding `CCCCCCCc1ccc(O)cc1`, the compound was called inactive.

Take `CCCCN(CCCC)N=O`: the outcome was inactive.

On to `CCCN(CCC)c1c([N+](=O)[O-])cc(C(C)C)cc1[N+](=O)[O-]`, for which the compound was called inactive.

These data come from PubChem BioAssay (EPA / NIEHS).
